Screening results: PubChem, several laboratories
COUP-TFII inh – NR2F2 (human) inhibition, primary screen; HEK293T NGFI-A luciferase reporter, luminescence; inhibition, % at 8.6 µM; 0.7% of 370,000 active; AID 686940;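 active = inhibition above a per-plate cutoff, mean inhibition of test wells between control levels plus 3 SD, cut at about 38% in these data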;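 also: cells cotransfected with COUP-TFII expression vector driving the NGFI-A reporter; 0% = median of COUP-TF2 test wells and 100% = reporter-only cells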
Target sequence (P24468 whole entry, looked up): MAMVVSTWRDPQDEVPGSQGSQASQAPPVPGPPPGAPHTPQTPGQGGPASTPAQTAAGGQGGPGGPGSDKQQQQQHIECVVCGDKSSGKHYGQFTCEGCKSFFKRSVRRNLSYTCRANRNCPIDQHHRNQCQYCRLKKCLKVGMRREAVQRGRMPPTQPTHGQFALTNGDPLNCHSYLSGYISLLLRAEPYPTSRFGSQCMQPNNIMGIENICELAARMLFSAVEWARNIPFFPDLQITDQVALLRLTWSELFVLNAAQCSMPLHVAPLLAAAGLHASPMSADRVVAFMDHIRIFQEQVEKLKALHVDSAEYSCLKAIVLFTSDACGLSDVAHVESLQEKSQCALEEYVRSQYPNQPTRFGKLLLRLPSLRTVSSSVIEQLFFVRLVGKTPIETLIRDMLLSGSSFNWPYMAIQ
Gli-Sufu antag – blocks Gli-Sufu signaling in a luciferase reporter; Sufu-KO-LIGHT fibroblasts, Gli luciferase reporter luminescence; inhibition, % at 5 µM; 0.74% of 340,000 active;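 active = inhibition above about 55%, limit read from the data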;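 also: 0% = DMSO-treated cells and 100% = wells with medium but no cells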
H9c2 protect – modulators protecting cardiomyocytes from myocardial damage; H9c2 cardiomyocytes, H2O2 injury protection, ATPLite, 2 h; protection from H2O2 cell death, % at 20 µM; 0.63% of 360,000 active;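 active = compounds giving at least 50% protection of heart cells from peroxide-induced death in the single-dose screen, raw or plate-pattern-corrected value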;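 also: 0% = DMSO wells with peroxide and 100% = DMSO wells without peroxide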
FXN GAA850 act – increases GAA850 frataxin promoter reporter activity | HEK293 lucGAA850 FXN promoter luciferase reporter, 24 h; percent of 10 µM SAHA response | activation, % at 6 µM | 0.56% of 360,000 active | AID 540364;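 active = activation above the average of all compounds screened plus 3 SD, cutoff fixed separately per campaign, cut at about 7.5% in these data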;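 also: 0% = DMSO wells and 100% = 10 µM SAHA wells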
GalR3 antag – human GalR3 antagonism | O60755 | HEK293 GalR3-CNG cAMP membrane potential fluorescence; galR3 body fused to GalR1 C-terminus | inhibition, % at 3 µM | 0.44% of 360,000 active | AID 651719;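 active = inhibition above the screen-wide average plus 3 SD, cut at about 13% in these data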;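 also: forskolin and galanin both at EC90 stimulate the cells; cAMP rise reported by CNG channel membrane potential dye signal; 0% = forskolin plus galanin with DMSO and 100% = forskolin alone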
Target sequence (O60755 1-299 limits assumed): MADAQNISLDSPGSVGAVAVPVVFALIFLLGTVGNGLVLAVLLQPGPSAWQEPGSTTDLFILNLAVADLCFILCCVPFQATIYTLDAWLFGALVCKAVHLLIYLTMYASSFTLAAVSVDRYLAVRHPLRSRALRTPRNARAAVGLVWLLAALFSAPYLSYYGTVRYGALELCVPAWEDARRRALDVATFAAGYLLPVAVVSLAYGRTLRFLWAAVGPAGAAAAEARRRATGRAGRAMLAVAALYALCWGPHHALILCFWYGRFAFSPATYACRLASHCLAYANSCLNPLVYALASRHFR
SMARCA2 activ – increases SMARCA2 function in MMTV reporter cells | activation, % at 9.1 µM | MG213 cells, MMTV-luciferase reporter, dexamethasone, overnight | 1% of 370,000 active | AID 652017; in the data active = activation above about 7.8%;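 also: 0% = vehicle wells and 100% = reference activator wells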
Gli antag conf – Gli-SUFU antagonism confirmation, single concentration; shares compounds with Gli-Sufu antag; inhibition, % at 5 µM; AID 602428; Sufu-KO-LIGHT cells, Gli luciferase reporter, luminescence; 40% of 2,500 active;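 active = mean inhibition at 5 µM reaching about 45%, limit read from the data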;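 also: plate controls were DMSO-treated cells for no effect and wells lacking cells for full effect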
SufuKO cytotox – cytotoxicity counter-screen for Gli-SUFU antagonists; shares compounds with Gli-Sufu antag; Sufu-KO-LIGHT cells cytotoxicity, ATP luminescence; cytotoxicity, % at 5 µM; 32% of 2,500 active;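 active = mean cytotoxicity at 5 µM above about 25%, limit read from the data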;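 also: cells exposed to compound overnight for roughly 16 to 18 hours; plate controls were DMSO wells with cells for no effect and medium without cells for full effect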
Wnt3a cs – inhibits Wnt3a reporter, counter-screen for Gli-SUFU antagonists | 20% of 2,500 active | Wnt-LIGHT cells, Wnt3a-driven luciferase reporter, luminescence | shares compounds with Gli-Sufu antag | inhibition, % at 6.25 µM | AID 651995;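 active = mean inhibition above about 25%, limit read from the data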
* hit, by the source's call; . = no result shown. Only some compounds are listed: those with a hit (about 3.4% of all), similar ones and a draw of the others.

SMILES | COUP-TFII inh | Gli-Sufu antag | H9c2 protect | FXN GAA850 act | GalR3 antag | SMARCA2 activ | Gli antag conf | SufuKO cytotox | Wnt3a cs
O=C(CS(=O)(=O)c1ccccc1)Nc1nnc(-c2cccs2)o1 | -4 | -10 | 0 | 2 | -2 | 1 | . | . | .
COc1ccccc1NC(=O)CSc1ccc2nnc(-c3ccncc3)n2n1 | 2 | 9 | 18 | -1 | -2 | -1 | . | . | .
O=C(Nc1ccc(Oc2cccc3ccccc23)cc1)c1ccco1 | -6 | 97* | -20 | -3 | -3 | -1 | -3 | 23 | -7
Cc1cccc(NS(=O)(=O)c2ccc(C)c(NS(=O)(=O)c3cccs3)c2)c1 | -25 | 96* | -2 | 0 | -3 | -4 | 14 | 12 | -11
Cc1c(C(=O)NN)sc(=S)n1C | 6 | 2 | 6 | 1 | -2 | -4 | . | . | .
C/C(=N\Nc1cc(N2CCCCC2)nc(C)n1)c1ccc(Br)cc1 | -4 | 79* | -21 | 1 | -9 | -4 | 52* | 45* | 22
Cc1ccccc1CNC(=O)CCNS(=O)(=O)c1ccc(OC(F)(F)F)cc1 | 6 | 94* | 1 | 0 | -7 | 1 | 12 | 23 | -26
CC(=O)/C(N=Nc1ccc2c(c1)OCO2)=C(\C)O | -14 | -58 | 3 | 4 | -1 | 1 | . | . | .
C/C(=N\NC(=O)c1nnn(-c2nonc2N)c1C(C)C)c1ccc2ccccc2c1 | 1 | 60* | -2 | 1 | -11 | -1 | 11 | 28* | 20
Cc1ccccc1C(=O)NC1CCCCN(Cc2cccc(Cl)c2)C1=O (centres undefined) | 22 | . | . | . | . | -2 | . | . | .
COc1ccc(Cl)cc1NC(=O)CSc1nnc(C2CC2)n1C | 5 | 18 | 1 | 1 | -2 | -1 | . | . | .
O=C(C[C@@H]1CC[C@H](NS(=O)(=O)c2ccccc2F)[C@@H](CO)O1)NCCCN1CCOCC1 | 1 | . | . | . | -2 | 3 | . | . | .
COc1nc(OC)nc(N2CCC(C(=O)N(C)Cc3ccco3)CC2)n1 | 9 | . | . | . | . | -6 | . | . | .
O=C(Nc1ccc(C(=O)N2CCCCC2)cc1)C1CC1 | -20 | 2 | 6 | 0 | -4 | 2 | . | . | .
O=c1cc(CSc2n[nH]c(-c3ccncc3)n2)nc2sccn12 | 11 | 6 | 0 | 3 | 3 | -1 | . | . | .
COc1ccc(Nc2nc(-c3c(C)nc4ncccn34)cs2)cc1 | -107 | 71* | -2 | 3 | 9 | -6 | 75* | 66* | -70
COCCNC(=O)C1(C)CCCN(C(=O)c2ccccc2)C1 (centres undefined) | -5 | . | 1 | 0 | 2 | 0 | . | . | .
Cc1c(O)ccc2c3c(c(=O)oc12)CCCC3 | -23 | -2 | 38 | 1 | -1 | -3 | . | . | .
CN(Cc1ccccc1)C(=O)OCc1cn(Cc2ccccc2C(F)(F)F)nn1 | -1 | . | . | . | . | 0 | . | . | .
CC(C)C(NS(=O)(=O)c1cccc2nsnc12)C(=O)NC1CCCCC1C (centres undefined) | . | 58* | 1 | 0 | . | . | 28 | 4 | -9
Nc1nc2nccc(-c3cccnc3)n2n1 | -21 | 95* | 1 | 2 | -4 | 1 | 11 | 12 | 1
Cc1ccc(NC(=O)CSc2n[nH]c(-c3ccco3)n2)c(C)c1 | -1 | 57* | -4 | -1 | 2 | -5 | 21 | -3 | -18
CCC(C(=O)Nc1c(C)cccc1C)n1c(-c2ccc(-c3ccccc3)cc2)nc2ccccc21 (centres undefined) | -28 | . | . | . | -6 | -4 | . | . | .
COC(=O)[C@H]1C[C@@]2(C)c3ccccc3N(S(=O)(=O)c3ccccc3)[C@H]2N1C(=O)CNC1CCCCC1 | -11 | . | . | . | . | -2 | . | . | .
O=C(NNc1nc(=O)c2cccnc2s1)c1ccccc1O | -18 | 85* | 10 | 0 | -6 | -4 | 25 | 27* | -21
SMILES | COUP-TFII inh | Gli-Sufu antag | H9c2 protect | FXN GAA850 act | GalR3 antag | SMARCA2 activ | Gli antag conf | SufuKO cytotox | Wnt3a cs
Cc1cc(C)n2nc(SCC(=O)c3cc(C)n(-c4cc(C)on4)c3C)nc2n1 | 25 | 55 | -14 | -2 | -2 | -3 | 52* | 30* | 34*
COc1cc(C2C3=C(COC3=O)Oc3cc4c(cc32)OCO4)cc(OC)c1OC (centres undefined) | -80 | 56* | 10 | -3 | -5 | 0 | 57* | 57* | 13
O=C1NC[C@H](Cc2ccc(O)cc2)N(C[C@@H]2CCCN2C[C@H](Cc2ccccc2)N2C[C@H](Cc3ccc(O)cc3)N(CC3CCCCCC3)C(=O)C2=O)C1=O | 13 | . | . | . | -4 | -3 | . | . | .
O=C(c1ccc(=O)[nH]c1)N1CCN(S(=O)(=O)c2ccc(Cl)cc2)CC1 | 3 | 54 | 0 | -1 | -8 | 0 | 22 | -8 | 7
O=C(c1cc(F)ccc1F)N1CCC(N2CCC(C(=O)N3CCCC3)CC2)CC1 | 2 | 57* | -1 | 0 | 2 | 1 | 13 | 18 | -19
CCN(Cc1ccccc1)C(=O)COC(=O)c1cc(S(=O)(=O)Nc2ccccc2OC)ccc1O | -17 | 58* | -9 | -2 | -3 | -2 | 7 | -3 | -50
COCCN(Cc1cc2c(C)cc(C)cc2nc1Cl)C(=O)c1ccccc1F | 9 | 58* | -17 | 1 | -2 | -4 | 26 | 15 | -27
CCCC1CCC2(CC1)CCC2OC(=S)Nc1cccc(I)c1 (centres undefined) | -16 | . | . | . | . | . | . | . | .
Cc1ccc(NS(=O)(=O)c2cc([N+](=O)[O-])ccc2NNC(=S)Nc2cc(C)ccc2C)c(C)c1 | 9 | 62* | -12 | -3 | -11 | -3 | 51* | 4 | 62*
CC(=O)Nc1ccc(S(=O)(=O)NC2(C(F)(F)F)C(=O)Nc3c2c(=O)[nH]c(=O)n3Cc2cccnc2)cc1 (centres undefined) | -4 | -9 | 2 | 0 | -5 | 1 | . | . | .
O=C(Nc1nc2ncccn2c1-c1ccc(C(F)(F)F)cc1)c1ccccc1 | 5 | . | . | . | . | -3 | . | . | .
CC1CCN(Cc2c(C(=O)N/N=C/c3ccccc3O)nnn2-c2nonc2N)CC1 | 10 | 52 | 42 | -3 | -13 | -2 | 62* | 23 | 27*
CCCCC(=O)NC(c1ccccc1)c1ccc2cccnc2c1O (centres undefined) | -5 | -26 | 42 | -9 | -12 | -3 | . | . | .
COc1ccccc1CCN1CCCC(CN(C)Cc2ccc(OCCO)cc2)C1 (centres undefined) | 15 | 55 | 1 | 0 | -8 | -1 | 28 | 8 | -9
O=C(c1cnn2c(C(F)(F)F)cc(-c3cccs3)nc12)N1CCCC1 | -3 | 2 | 3 | 0 | 2 | 0 | . | . | .
CC(=O)OC1c2ccccc2C(=O)N1Cc1ccccc1Cl (centres undefined) | 7 | -2 | 4 | 1 | . | -1 | . | . | .
O=C(c1cccc(Cl)c1)N1CCN(CCCc2ccccc2)CC1 | -1 | 2 | -5 | 0 | -6 | 0 | . | . | .
COc1ccc(C(=O)NN(C)c2nc(C(F)(F)F)nc3ccccc23)cc1 | -56 | 56* | -1 | 0 | 1 | 2 | 55* | 63* | 1
